# PubChem BioAssay AID588466 (NMMLSC, 2011)
# “And” between values parts separate entries of the source, which are not always exact repeats. Identical values can stand only once. The campaign covered roughly 2,100 compounds. About 30 (1%) were called active. A selection follows. Values without a mark were called inactive.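 How the source made its calls: active means compounds whose mean binding response over two repeats is below 75% of the DMSO control; inactive means the rest.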
# Biological target: Desmoglein-3 (Homo sapiens) (UniProt P32926)
# Experiment: inhibitors of anti-DSG3 scFv binding to DSG3, confirmation, biochemical, cherry pick 1, bead-based, flow cytometry (AID 588466);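 further: 100% = 2% DMSO vehicle and 0% = excess soluble DSG3 blocking control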
# Settings: Protein G beads with DSG3, scFv-GFP binding, at 10 µM, hits give low values
# Desmoglein-3 (Homo sapiens), sequence (P32926 whole entry, looked up): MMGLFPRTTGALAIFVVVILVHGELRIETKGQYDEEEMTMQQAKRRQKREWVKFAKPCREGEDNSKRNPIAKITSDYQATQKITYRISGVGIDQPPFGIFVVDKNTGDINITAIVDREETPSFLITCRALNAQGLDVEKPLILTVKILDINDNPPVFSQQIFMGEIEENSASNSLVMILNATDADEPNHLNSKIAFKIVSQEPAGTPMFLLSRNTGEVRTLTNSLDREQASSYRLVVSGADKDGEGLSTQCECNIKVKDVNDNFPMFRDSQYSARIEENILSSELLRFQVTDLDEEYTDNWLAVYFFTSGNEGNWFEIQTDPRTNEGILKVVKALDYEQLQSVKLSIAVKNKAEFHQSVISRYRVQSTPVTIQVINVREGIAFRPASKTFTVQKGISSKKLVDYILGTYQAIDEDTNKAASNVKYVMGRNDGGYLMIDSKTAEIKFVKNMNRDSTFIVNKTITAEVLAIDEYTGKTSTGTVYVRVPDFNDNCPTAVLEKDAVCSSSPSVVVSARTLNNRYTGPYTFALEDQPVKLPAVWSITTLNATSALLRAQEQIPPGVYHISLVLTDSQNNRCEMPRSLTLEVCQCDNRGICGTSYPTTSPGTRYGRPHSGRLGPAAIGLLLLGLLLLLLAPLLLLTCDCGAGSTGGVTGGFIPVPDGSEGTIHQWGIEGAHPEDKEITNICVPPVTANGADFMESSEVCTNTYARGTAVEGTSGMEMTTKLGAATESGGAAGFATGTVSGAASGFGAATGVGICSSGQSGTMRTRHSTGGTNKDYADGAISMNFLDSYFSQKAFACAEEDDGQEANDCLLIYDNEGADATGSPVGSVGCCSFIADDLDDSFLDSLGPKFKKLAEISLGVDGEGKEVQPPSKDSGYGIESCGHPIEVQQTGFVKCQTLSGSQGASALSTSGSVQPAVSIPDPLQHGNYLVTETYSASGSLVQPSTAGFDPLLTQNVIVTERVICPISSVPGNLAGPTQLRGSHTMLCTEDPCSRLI
row,Structure (SMILES),binding response (% of DMSO)
1,CCCCSc1nnc(-c2ccc(NC(=O)CCc3ccccc3)cc2)n1C,104%
2,COc1ccc(CCn2nnnc2C(C(C)C)N2CCN(c3ncccn3)CC2)cc1OC (stereo not given),96.4%
3,CCOC(=O)c1c(-c2ccccc2)c[nH]c1C,97.4%
4,CCN(CC)c1ccc(/C=N/N2C(=O)c3ccccc3C2=O)cc1,102%
5,NS(=O)(=O)c1ccc(NC(=O)c2ccc(F)cc2F)c(NC(=O)c2ccc(F)cc2F)c1,104%
6,CN(c1ccc(C(=O)NC2CC3CCC2C3)cc1)S(C)(=O)=O (stereo not given),101%
7,Cc1nc2scc(C)n2c(=O)c1S(=O)(=O)NCc1ccc(F)cc1,107%
8,COCC(C)n1c(C)cc(C(=O)COC(=O)c2nn(C)c(=O)c3ccccc23)c1C (stereo not given),98.2%
9,CC(C)c1ccccc1NS(=O)(=O)N(C)C,99.3%
10,CCOC(=O)CSc1nc2sc(C)c(C)c2c(=O)n1N,104%
11,CSCCC(NC(=O)C1CCC(C)CC1)C(=O)OCC(=O)c1ccc(Cl)cc1 (stereo not given),107%
12,C=CCNc1nc(-c2cccc(OC)c2O)nc2ccccc12,92.4%
13,O=C(NCc1ccccc1)C1CCN(S(=O)(=O)c2cccc3cccnc23)CC1,109% and 103%
14,Cc1cnc(C(=O)N2CCN(S(=O)(=O)c3cc(C(F)(F)F)cc(C(F)(F)F)c3)CC2)cn1,110%
15,COc1ccc(NC(=O)Cn2nnc(C(=O)NCc3ccccc3)c2N)cc1Cl,76.4%
16,COc1ccc(CNC(=O)c2cnc(C)cn2)cc1,101%
17,CCCN(CCC)CCNC(=O)Cn1cnc2sc(C)c(S(=O)(=O)N3CCOCC3)c2c1=O,99.3%
18,CCN(CC)CC(=O)NN=C(c1ccccc1)c1ccccc1,100%
19,Clc1ccc(-n2ncc3c(NCc4cccnc4)ncnc32)cc1Cl,91.8%
20,CCCOC(=O)CSc1nc(N)c(C#N)c(CC)c1C#N,108%
21,COc1ccc(-c2csc(NC(=O)c3cc(C)on3)c2C#N)cc1OC,97.8%
22,COc1ccc(CC(=O)Nc2cccc(C(=O)NN3C(=O)c4ccccc4C3=O)c2C)cc1,102%
23,COc1cc(CN2CCC(n3nccc3NC(=O)C3CC3)CC2)cc(OC)c1,104%

row,Structure (SMILES),binding response (% of DMSO)
1,CCOc1ccccc1NS(=O)(=O)c1ccc2[nH]c(=O)[nH]c2c1,89.3%
2,CCOC(=O)Cc1csc(NC(=O)COc2ccccc2)n1,99.8%
3,CCOc1ccc2c(c1)C(NC(C)=O)C(=O)N2CCN1CCOCC1 (stereo not given),97.4%
4,CC(=O)c1ccc(OCC(O)CN2CC(C)OC(C)C2)cc1 (stereo not given),104%
5,COc1ccc(S(=O)(=O)N2CCCCCC2)cc1N,100%
6,COc1ccc(C(=O)COc2ccc3ccc(=O)oc3c2)c(OC)c1,104%
7,CCOc1ccc(C(=O)Nc2cccc3cccnc23)cc1,93%
8,Cc1cc(=O)oc2cc(OCC(=O)OCC(=O)Nc3ccccc3Br)ccc12,112%
9,COc1ccc(-n2ccc(=O)c(C(=O)Nc3ccc(S(=O)(=O)Nc4nccs4)cc3)n2)cc1,99.6%
10,CCSc1nnc(NC(=O)CSc2nnc(CNC(=O)c3ccc(OC)cc3)o2)s1,102%
11,COc1ccc(NC(=O)CN(C)Cc2cccs2)cc1Cl,105%
12,CCOc1ccc2nc(NC(=O)c3ccc(S(=O)(=O)N4CCOCC4)cc3)sc2c1,77.7%
13,CC(=O)N1C(=O)/C(=C2\SC(=S)N(c3c(C)n(C)n(-c4ccccc4)c3=O)C2=O)c2ccccc21,87.6%
14,CCN1C(=O)[C@H]2[C@@H](c3ccc(C)cc3)N3C(=O)N(c4ccc(OC)cc4)C(=O)[C@@]3(Cc3ccccc3)[C@H]2C1=O,98.4%
15,CC(C)Oc1ccc(C(=O)Nc2c3c(nn2-c2ccccc2)CS(=O)(=O)C3)cc1,96.5%
16,COc1ccc(Oc2nnc(-c3ccccc3)cc2C#N)cc1,94.9%
17,COc1ccc(-c2cc(NC(=O)c3cncn3-c3ccccc3)ccc2OC)cc1,107%
18,CC(=O)Nc1ccc(C(=O)OCC(=O)c2ccc(S(=O)(=O)N3CCCCC3)cc2)cc1,110%
19,COc1ccc(-c2ccc(-c3nc4c(c(=O)[nH]c(=O)n4Cc4ccccc4)n3C)o2)c([N+](=O)[O-])c1,87.1%
20,Cc1ccc(NS(=O)(=O)c2ccc3c(c2)oc(=O)n3C)cc1F,99.5%
21,CCOC(=O)N1CCC(NC(=O)c2cc3c(-c4ccc(Cl)cc4)nn(C)c3s2)CC1,95.6%
22,Cc1ccc(NS(=O)(=O)c2ccc3c(c2)n(C)c(=O)n3C)cc1,100%
23,O=C(CCCCCCN1C(=O)c2ccccc2C1=O)NC1CCCCC1,105%

row,Structure (SMILES),binding response (% of DMSO)
1,O=C1c2ccc(-c3ccc(F)cc3OCc3ccccc3)cc2S(=O)(=O)c2cccc(C(=O)N3CCN(c4ncc(Br)cn4)CC3)c21,84.2%
2,Cc1cc(NC(=O)CSc2nccn2-c2ccc(Cl)cc2)no1,103%
3,Cc1cc(C)n2c(SCC(=O)N3CCN(S(=O)(=O)c4ccc(Cl)cc4)CC3)nnc2n1,92.2%
4,COC(=O)c1oc2ccc(Cl)cc2c1NC(C)=O,100%
5,COc1ccc(CCN2CC(C(=O)OCC(=O)NC(Cc3ccccc3)C(C)=O)CC2=O)cc1OC (stereo not given),102%
6,Cc1ccc(S(=O)(=O)N2CCCCC2)cc1NC(=O)CCNC(=O)c1ccccc1Cl,98.5%
7,CCCCN(CCCC)C(=O)c1cc(Cl)ccc1[N+](=O)[O-],98.8%
8,COc1ccc(S(=O)(=O)N2CCCCCC2)cc1NC(=O)CCNC(=O)c1ccc(Cl)cc1,107%
9,O=C(CN1CCN(S(=O)(=O)c2cc(Br)ccc2Br)CC1)NCc1ccccc1Cl,108%
10,Cc1ccc(Sc2ncccc2COC(=O)Nc2c(C)cccc2C)cc1,96.3%
11,COc1ccc(-c2cc(=O)oc3cc(OCC(=O)Nc4ccccn4)ccc23)cc1,88.2%
12,O=c1c2nnn(Cc3ccc(Cl)cc3)c2ncn1Cc1ccc(F)cc1,93.7%
13,Cc1ccc(NC(=O)Nc2ccc3c(c2)OCO3)nc1,101%
14,CCOc1c(Br)cc(C(=O)Nc2cccc(S(=O)(=O)N3CCOCC3)c2)cc1OC,102%
15,COc1ccc(OC)c(NC(=O)NCCc2cccc(Cl)c2)c1,100%
16,COc1ccc(NC(=O)NN2CCN(C)CC2)c(OC)c1,99.8%
17,COc1ccc(C(=O)NCc2ccc(C)cc2)cc1S(=O)(=O)N1CCCC1,105%
18,O=C(COc1ccccc1Cl)NCCNC(=O)c1ccccn1,101%
19,FC(F)(F)c1cc(-c2ccco2)nc(NCCc2ccccc2)n1,106%
20,COc1ccc(C2=Nn3c(nnc3-c3ccccc3Cl)SC2)cc1OC1CCOC1 (stereo not given),91.3%
21,CC1CC(C)CN(c2ncc3c(n2)CC(c2ccccc2)CC3=O)C1 (stereo not given),99%
22,COC(=O)c1ccc(N(C(=O)CNC(=O)c2ccco2)C(C(=O)NCC2CCCO2)c2ccc(OC)c(OC)c2)cc1 (stereo not given),104%
23,CCOC(=O)N1CCC(n2c(SCC(=O)c3ccccc3)nc3ccsc3c2=O)CC1,93.2%

row,Structure (SMILES),binding response (% of DMSO)
1,Cc1ccc(C)n1NC(=O)c1cccs1,91.4%
2,O=C(Oc1cccc(C(=S)N2CCOCC2)c1)c1ccccc1,94.4%
3,CCc1cc2cc3c(cc2nc1SCC(=O)Nc1cc(C)on1)OCO3,103%
4,O=C(CSc1nc(=O)[nH]c2c1CCCC2)Nc1ccc(F)cc1F,106%
5,Cc1cc2oc(=O)cc(-c3ccccc3)c2c(C)c1-c1ccc(F)c(Cl)c1,105%
6,CC(=O)Nc1nnc(CCS(=O)(=O)c2ccc(C)c(C)c2)s1,104%
7,COc1ccc(Br)c(C(=O)Nc2cccc(S(=O)(=O)N3CCOCC3)c2)c1,98.5%
8,O=C(Nc1ccc(N2CCN(C(=O)c3ccccc3)CC2)cc1)c1cc2ccccc2o1,93.8%
9,C[C@H](CO)N1C[C@H](C)[C@@H](CN(C)Cc2ccc(-c3ccccc3)cc2)Oc2c(NS(=O)(=O)c3cn(C)cn3)cccc2C1=O,98.2%
10,COC(=O)c1ccc(NC(=O)COc2ccc3c(c2)OCO3)cc1,102%
11,Cc1c(C(=O)N2CCN(c3ccc(F)cc3)CC2)sc2nc(-c3ccccc3)cn12,101%
12,COc1ccc(CNS(=O)(=O)c2cn(C)c(=O)n(C)c2=O)cc1,95%
13,NNc1nc2c(-c3ccc(Cl)cc3)nnn2c2ccccc12,91.9%
14,Cc1ccc(NC(=O)COc2ccc3c(c2)OCO3)c(Cl)c1,98.1%
15,CC1C(=O)N2CCCc3cc(S(=O)(=O)N4CCC(C(N)=O)CC4)cc1c32 (stereo not given),104%
16,O=C(Nc1cccc(NC(=O)c2ccc(Cl)cc2)n1)c1ccc(Cl)cc1,100%
17,CSc1nc2ccc(NC(=O)c3cccs3)cc2s1,102%
18,O=C(CNC(=O)c1ccc(Br)cc1)N=Nc1c(O)[nH]c2ccc([N+](=O)[O-])cc12,100%
19,CCOC(=O)C1=C(O)/C(=C/c2ccc(-c3ccccc3C(=O)O)o2)SC1=Nc1ccc(C)cc1,108%
20,COc1ccc(NC(=O)CCCC(=O)c2ccccc2)cc1,103%
21,CCOC(=O)c1cc(-c2ccc(/C=C3/C(=O)N(c4ccc(C(=O)O)cc4)N=C3C)o2)ccc1Cl,54.4% (active)
